From PubChem
Compounds with a hit are over-represented: about 5.6% of the library has one in this group of screens.
Cardio protect: protects H9c2 cardiomyocytes from peroxide injury. protection from H2O2 cell death, % at 20 µM. H2O2 injury protection, ATPLite, 2 h. actives 0.63% (n = 360,000);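 active = compounds giving at least 50% protection of heart cells from peroxide-induced death in the single-dose screen, raw or plate-pattern-corrected value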;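 also: 0% = DMSO wells with peroxide and 100% = DMSO wells without peroxide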
PfGluPho inh: PfG6PD (Plasmodium falciparum) enzyme inhibition | PfGluPho enzyme, NADPH resazurin-diaphorase fluorescence | inhibition, % at 20 µM | actives 0.78% (n = 350,000) | AID 504690;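 active = inhibition reaching at least a set limit at 20 µM in the primary screen, cut at about 59% in these data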;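 also: 0% = DMSO wells with substrate and 100% = DMSO wells lacking glucose-6-phosphate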
PfM18AAP inh-1: PfM18AAP enzyme inhibition | recombinant PfM18AAP, H-Glu-NHMec fluorogenic cleavage | inhibition, % at 7.35 µM | actives 1.2% (n = 290,000) | AID 1822;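 active = inhibition above the campaign mean inhibition over all tested compounds plus 3 SD, cut at about 28% in these data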;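 also: 0% = plate median of test compound wells and 100% = 2 mM ZnCl2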
PHOSPHO1 block: PHOSPHO1 (human) inhibition; actives 1.1% (n = 290,000); inhibition, % at 13.3 µM; Q8TCT1; AID 1565; recombinant PHOSPHO1, absorbance phosphatase assay; in the data active = inhibition above about 60%
ALR inh: inhibitors of human sulfhydryl oxidase ALR; purified ALR, DTT oxidation, H2O2 HRP-luminol luminescence; inhibition, % (concentration not given with the values); actives 3.8% (n = 290,000); AID 485317;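 active = mean replicate inhibition above about 79%, with every replicate also reaching it, limit read from the data; inconclusive = only one of the two criteria met; inactive = mean below limit and not every replicate reaching it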
Target sequence (P55789 whole entry, looked up): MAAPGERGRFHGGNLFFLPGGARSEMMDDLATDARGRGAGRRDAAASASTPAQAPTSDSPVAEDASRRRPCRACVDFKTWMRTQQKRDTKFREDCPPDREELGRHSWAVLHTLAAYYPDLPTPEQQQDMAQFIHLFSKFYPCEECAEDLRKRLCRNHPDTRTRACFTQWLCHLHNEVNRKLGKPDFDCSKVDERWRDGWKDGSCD
PfM18AAP inh-2: confirmation of Plasmodium falciparum M18 aspartyl aminopeptidase inhibitors; shares compounds with PfM18AAP inh-1; recombinant PfM18AAP, H-Glu-NHMec fluorogenic cleavage; actives 28% (n = 2,400); inhibition, % at 7.35 µM; AID 2170;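 active = mean inhibition over replicate wells above the hit cutoff set for the earlier primary screen, cut at about 29% in these data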;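 also: 0% = median of test compound wells and 100% = 2 mM ZnCl2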
CTSL1 confirm: counter-screen for PFM18AAP inhibitors: confirmation of human cathepsin L inhibitors; shares compounds with PfM18AAP inh-1; 2,400 tested, under 10 active; inhibition, % at 5.96 µM; purified cathepsin L1, Z-Leu-Arg-MCA fluorescence;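 active = average inhibition across replicates above the hit cutoff set in the earlier primary screen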;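 also: 0% = median of test compound wells and 100% = Z-Phe-Ala-diazomethylketone 1 µM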
* hit, by the source's call; u = inconclusive; x = no result given.

SMILES	Cardio protect	PfGluPho inh	PfM18AAP inh-1	PHOSPHO1 block	ALR inh	PfM18AAP inh-2	CTSL1 confirm
Cc1ccccc1C(=O)NCCCn1ccnc1	4	-4	-2	27	-2	x	x
Cc1cccc(C)c1NC(=O)CSCC(=O)c1ccc(O)c(O)c1	17	-10	48*	36	99*	-1	5
COC(=O)[C@H](C)N(Cc1ccc(Cl)c(Cl)c1)S(=O)(=O)CCN1CCN(c2ccccc2)CC1	-15	13	x	x	x	x	x
O=C(CSc1n[nH]c(-c2ccccc2)n1)c1ccc(O)c(O)c1	80*	30	60*	44	99*	36*	0
CCOC(=O)N1CCN(S(=O)(=O)c2ccc(C(=O)NNc3nc4c(C)cc(C)cc4s3)cc2)CC1	48	-11	39*	-6	25	-31	4
CC(=O)NS(=O)(=O)c1ccc2sc(C)nc2c1	-1	8	22	30	-9	-32	0
CSc1ccc(/C=N\Nc2nncn2N)cc1	-7	57	53*	44	-1	-16	-4
O=C(Nc1ncnc2sc3c(c12)CCCC3)c1ccncc1	2	1	1	12	-13	x	x
O=C(CSc1nc(=O)n(CCCN2CCOCC2)c2c1CCCC2)Nc1cccc([N+](=O)[O-])c1	14	10	x	x	5	x	x
Cc1ccc(C)c(S(=O)(=O)Nc2ccc3[nH]c(=O)[nH]c3c2)c1	-9	17	-9	14	-21	x	x
O=C(CSc1ncn[nH]1)Nc1c(Br)cc([N+](=O)[O-])cc1Br	-1	13	50*	6	-16	23	-13
O=C(O)c1cnc2[nH]c3ccccc3n2c1=O	4	7	3	25	2	x	x
Cc1ccsc1C(=O)NNC(=O)Nc1ccc(Cl)c(Cl)c1	-9	5	41*	4	-3	28	0
CCN(C(=O)C(C)N1C(=O)/C(=C/c2ccco2)SC1=S)C1CCS(=O)(=O)C1 (stereo not given)	0	33	43*	29	-20	-43	2
O=C(O)C1CCN(S(=O)(=O)c2ccc(N3CCCC3C(=O)O)c([N+](=O)[O-])c2)CC1 (stereo not given)	0	8	36*	43	-2	-21	1
O=C(CSc1ncn[nH]1)c1ccc(OC(F)F)cc1	8	-6	39*	48	16	15	-4
Cc1ccc(OCC(=O)n2cnnc2N)c(C)c1	x	x	57*	12	-2	54*	-4
CSc1ccc(C(=S)N2CCN(CCO)CC2)cc1	-6	36	33*	21	-21	7	0
O=C(Nc1ccc(-c2csc(Nc3cccc(C(F)(F)F)c3)n2)cc1)c1ccccc1	-7	17	x	26	-4	x	x
COc1ccc(NS(=O)(=O)c2cccc(C(=O)N3CCN(c4ccccc4O)CC3)c2)cc1	-3	-3	x	x	x	x	x
NC(=O)C1(N2CCCCC2)CCN(C(=S)Nc2ccc(S(N)(=O)=O)cc2)CC1	-2	46	33*	-79	-31	11	5
CCCOc1ccc(C2C(C(=O)/C=C/c3ccco3)=C(O)C(=O)N2CCN2CCOCC2)cc1OC (stereo not given)	-4	24	33*	5	0	-38	1
COc1ncnc2c1ncn2CCCNc1ccc(C)c(C)c1	-8	7	x	x	x	x	x
CCCS(=O)(=O)Nc1c(C(=O)OC)[nH]c2ccccc12	1	6	5	-8	16	x	x
CN1CCSc2ccc(C(=O)NCc3ccccc3)cc21	0	47	6	23	39	x	x
SMILES	Cardio protect	PfGluPho inh	PfM18AAP inh-1	PHOSPHO1 block	ALR inh	PfM18AAP inh-2	CTSL1 confirm
O=C1CCCC2=C1C(c1ccc(O)c(O)c1)Nc1ccc3ncccc3c12 (stereo not given)	0	49	78*	43	99*	78*	1
Cc1ccc(OCC(=O)N2CCc3ccccc3C2)c(C)c1	-3	21	-2	-6	-6	x	x
Cc1snc(SCC(=O)c2ccc([N+](=O)[O-])cc2)c1C#N	-7	62*	45*	72*	x	-22	6
O=C(CCC(=O)N1CCOc2ccccc21)Nc1ccccc1Br	-2	-4	-1	18	18	x	x
O=C(NC1CCCCC1)C(c1ccncc1)N(Cc1ccc2c(c1)OCO2)C(=O)C(F)(F)F (stereo not given)	1	4	41*	-1	16	16	9
Cn1c(=O)oc2cc(S(=O)(=O)NCCCN3CCCC3=O)ccc21	1	4	-2	11	-30	x	x
CCC(C)(C)C1CCc2[nH]nc(C(=O)NC(C)C)c2C1 (stereo not given)	-4	10	x	x	1	x	x
